Hsp90 Hop PPI = changes Hsp90-Hop TPR2A binding signal, up or down | AlphaScreen TPR2A-His6 binding biotin-Hsp90 C-terminal peptide | Potency, µM (titrated, usually from 57 µM) | 71,000 compounds, 0.44% hits; active means well fitted curve in either direction with a large enough effect; inconclusive means small, poorly fitted or top-dose-only effect, or another doubt
Tau filament bind = tau filament binding; P10636; recombinant tau filaments, thioflavin S fluorescence, 15 h; filaments grown with octadecylsulfate alongside compound; Potency, µM (titrated, usually from 57.1 µM); 71,000 compounds, 2% hits; AID 596;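 further: actives lower thioflavin S fluorescence by blocking filaments or displacing dye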
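Tau 2 uM in ThS buffer dispensed; compound added; 60 uM ODS added (finals 1 uM tau, 30 uM ODS); 15 h 37 C; fluor ex450/em510.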
BRCT PPI green = BRCA1 BRCT-phosphoprotein interaction inhibition | BRCA1 BRCT-phosphopeptide binding, green fluorescence polarization | Potency, µM (titrated, usually from 76.9 µM), usual class: inhibitors | 75,000 compounds, 0.05% hits
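Compounds were incubated for 12 min at room temperature with a complex of 100 nM fluorescein-tagged pBACH1 decapeptide and 250 nM His-tagged BRCT protein. Buffer was phosphate pH 7.3 with EDTA, DTT and Tween 20. Disruption of binding lowers the polarization signal.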
DNA Pol III inh = blocks replication by bacterial DNA polymerase III holoenzyme | Potency, µM (top dose mostly 57.1 µM) | AID 603 | 71,000 compounds, 0.25% hits | reconstituted DNA polymerase III holoenzyme replication, biochemical
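Reconstituted *E. coli* holoenzyme (0.35 nM Pol III, 1 nM beta, 154 nM SSB, 2 nM primase) was preincubated with compound for 15 min at RT. Synthesis on 1.4 nM ssM13Gori ran 35 min, then was stopped with PicoGreen/EDTA and read as dsDNA fluorescence.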
BRCT inh red = BRCT-phosphoprotein interaction inhibition (red fluorophore); BRCT-phosphopeptide binding, red fluorescence polarization; P38398; Potency, µM (titrated, usually from 76.9 µM), usual class: inhibitors; AID 892; 75,000 compounds, 0.03% hits
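Fluorescence polarization: 100 nM His-tagged BRCA1 BRCT with 100 nM TAMRA-labelled phospho-BACH1 decapeptide, phosphate buffer pH 7.3 with 150 mM NaCl, DTT, 0.01% Tween 20; 12 min RT. Binding inhibition seen as FP decrease.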
YjeE inh = YjeE (TsaE) inhibition, E. coli. P0AF67. purified YjeE enzyme, qHTS inhibition assay. Potency, µM. 71,000 compounds, 0.05% hits. AID 605
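Fluorescence polarization of a BODIPY Texas Red–ADP probe (2 uM) bound to purified YjeE (10 uM) was read after 15 min room-temperature incubation with compounds. Loss of polarization marks inhibitors; ADP serves as titrated control.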
Hsp90-TPR2A inh = confirmation and counter-screen of Hsp90 TPR2A co-chaperone interaction disrupters; activity, negative = inhibition, % at 40 µM or 46 µM, hits read low; shares compounds with Hsp90 Hop PPI; AID 632; AlphaScreen TPR2A-His6 / biotin-Hsp90 peptide binding; 45 compounds, 100% hits;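 active means compound lowering the Hsp90 and TPR2A binding signal, whether or not the linker counterscreen also flagged it as an artifact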
Large screens that a line does not name were inactive (follow-up assays come after a bar, where shown); ! = repeats disagree. A selection: hits, their analogues and other compounds. The true share with any hit is near 2.3%. Unless noted, the call rests on the fitted dose curve; in most records, active means well fitted curve in the direction sought with a large enough effect; inconclusive means small, poorly fitted or top-dose-only effect, or another doubt; inactive means no such curve, though single readings can be large; an effect the other way counts as inactive or inconclusive.

CCn1nc(-c2ccccc2)nc2c(=O)n(C)c(=O)nc1-2	Hsp90 Hop PPI 1.3µM | Hsp90-TPR2A inh active
COc1ccc(P2(=O)Nc3ccccc3N2)cc1	Tau filament bind 16µM
O=c1cccc2n1C[C@@H]1C[C@H]2CN2CCCC[C@H]12	Tau filament bind 32µM (no result: BRCT PPI green, BRCT inh red)
CC1(C)CN=C(NCc2ccccc2Cl)S1	Tau filament bind 25µM
CCCCCC[C@H]1C(=O)O[C@@H](C)[C@H](NC(=O)c2cccc(NC=O)c2O)C(=O)O[C@@H](C)[C@@H]1OC(=O)CC(C)C	Tau filament bind inconclusive (no result: BRCT PPI green, BRCT inh red)
COc1ccc2[nH]cc(CCN)c2c1	none
CC1(C)CN=C(Nc2ccccc2C(F)(F)F)S1	Hsp90 Hop PPI inconclusive
COc1cc2c(cc1OC)[C@@]13CCN4CC5=CCO[C@H](CC(=O)O)[C@@H]([C@H]1N2)[C@H]5C[C@H]43	none
CCCC[C@@H]1C[C@H]1C(NP(=O)(c1ccccc1)c1ccccc1)c1ccc(Cl)cc1 (stereo partly drawn)	none (no result: BRCT PPI green, BRCT inh red)
C[C@@H]1O[C@H](O[C@H]2C[C@@H](O)[C@]3(CO)[C@H]4[C@H](O)C[C@]5(C)[C@@H](C6=CC(=O)OC6)CC[C@@]5(O)[C@H]4CC[C@]3(O)C2)[C@@H](O)[C@H](O)[C@H]1O	Tau filament bind inconclusive (no result: BRCT PPI green, BRCT inh red)
CC(=O)O/C(=C1/C[C@H]2[C@@H]3CC=C4C[C@@H](OC(C)=O)CC[C@]4(C)[C@@H]3CC[C@]2(C)C1=O)C(F)(F)F	none
CC(C)(O)[C@@H]1C2OC(=O)[C@@H]1[C@]1(O)C[C@H]3O[C@]34C(=O)O[C@H]2[C@]14C	none (no result: Hsp90 Hop PPI, Tau filament bind, DNA Pol III inh, YjeE inh)
COc1ccc2[nH]c3c(c2c1)CCN=C3C	Tau filament bind 2.5µM
Cc1nc2c(=O)n(C)c(=O)nc-2n(C)n1	none (no result: Hsp90 Hop PPI, Tau filament bind, BRCT PPI green, DNA Pol III inh, BRCT inh red, YjeE inh) | Hsp90-TPR2A inh active
C[C@@H]1CCC/C=C\[C@H]2C[C@H](O)C[C@@H]2[C@H](O)/C=C\C(=O)O1	none (no result: BRCT PPI green, BRCT inh red)
Brc1ccc(Oc2cc(Br)c(Br)cc2Br)c(Br)c1	Hsp90 Hop PPI 32µM!
[Cl-].[Cl-].[Hg+2]	DNA Pol III inh 32µM
C=C(C)[C@H]1[C@H]2OC(=O)[C@@H]1[C@]1(O)C[C@H]3O[C@]34C(=O)O[C@H]2[C@]14C	Hsp90 Hop PPI inconclusive, Tau filament bind 32µM (no result: BRCT PPI green, BRCT inh red)
CCCCC/C=C\C/C=C\C/C=C\C/C=C\CCCC(=O)Nc1ccc(O)cc1	Tau filament bind 32µM
Cn1nc(-c2ccccc2)nc2c(=O)n(C)c(=O)nc1-2	none (no result: Hsp90 Hop PPI, Tau filament bind, BRCT PPI green, DNA Pol III inh, BRCT inh red, YjeE inh) | Hsp90-TPR2A inh active
C[n+]1c(/C=C\c2ccc(O)c3ncccc23)[se]c2ccccc21	Hsp90 Hop PPI 3.2µM, Tau filament bind inconclusive
Clc1ccc(C(c2ccc(Cl)cc2)C(Cl)Cl)cc1	Hsp90 Hop PPI 32µM
CN(C)[C@@H]1C(=O)C(C(N)=O)=C(O)[C@]2(O)C(=O)C3=C(O)c4c(O)cccc4[C@@](C)(O)[C@@H]3C[C@@H]12	Tau filament bind inconclusive (no result: BRCT PPI green, BRCT inh red)
O=C(O)c1cccc([As]=[As]c2cccc(C(=O)O)c2)c1 (stereo not drawn)	none

High-throughput results deposited in PubChem by National Center for Advancing Translational Sciences (NCATS).
